Only some compounds are listed: those with a hit (about 1.3% of all), similar ones and a draw of the others.
Rpn11 block: Rpn11 (PSMD14) deubiquitinase inhibitors, primary screen, biochemical, fluorescence polarization, uHTS; calls only at 20 µM; 26S proteasome non-ATPase regulatory subunit 14 (Homo sapiens), O00487; hit rate 0.59% among 360,000; human 26S proteasome, Ub4-pepOG fluorescence polarization; 20S core pre-blocked with epoxomicin;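 active = inhibition at 20 µM, scaled to each plate's controls, above about 33%, limit read from the data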
PKA-R2B act: activators of PKA-R2B holoenzyme, primary screen, biochemical, fluorescence polarization, Cy5-IP20, human; hit rate 0.079% among 340,000; activation, % at 11.4 µM; PKA-R2B holoenzyme dissociation; R2B truncated from residue 108, S112A mutant; 0% DMSO only, 100% 113 µM cGMP; cAMP-dependent protein kinase catalytic subunit beta (Homo sapiens) + cAMP-dependent …;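 active = activation above a cutoff set at the mean over all compounds plus 3 SD, cut at about 18% in these data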;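 also: higher means more holoenzyme dissociation and a rise in polarization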
Target sequence (P31323 whole entry, looked up, other chains not shown, the tested form may be a part): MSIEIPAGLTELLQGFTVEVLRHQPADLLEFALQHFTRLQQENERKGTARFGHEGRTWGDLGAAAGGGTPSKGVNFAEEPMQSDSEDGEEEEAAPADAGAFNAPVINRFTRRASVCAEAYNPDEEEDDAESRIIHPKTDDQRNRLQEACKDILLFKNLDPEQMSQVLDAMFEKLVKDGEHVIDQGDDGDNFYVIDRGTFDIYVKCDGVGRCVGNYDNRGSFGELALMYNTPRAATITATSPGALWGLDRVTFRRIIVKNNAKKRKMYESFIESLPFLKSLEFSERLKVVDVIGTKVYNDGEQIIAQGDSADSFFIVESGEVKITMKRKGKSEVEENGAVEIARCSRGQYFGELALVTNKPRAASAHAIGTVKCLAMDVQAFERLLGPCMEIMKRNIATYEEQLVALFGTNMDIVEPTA
Neddylation inh: inhibitors of cullin neddylation, primary screen, biochemical, TR-FRET, uHTS, NAE and Ubc12 | inhibition, % at 25 µM | hit rate 0.58% among 360,000 | AID 651699, 2012; in the data active = inhibition above about 36%
PKA-R1A activ: activators of PKA-R1A holoenzyme, primary screen, biochemical, fluorescence polarization, Cy5-IP20, bovine R1A, mouse PKAc; hit rate 0.083% among 340,000; AID 504707, 2011; PKA-R1A dissociation; scaled: DMSO 0%, 113 µM cGMP 100%; cAMP-dependent protein kinase type I-alpha regulatory subunit (Bos taurus) + …; activation, % at 11.4 µM;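 active = percent activation above the mean of all tested compounds plus 3 SD, cut at about 19% in these data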;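 also: higher means more PKAc released from R1A so a rise in polarization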
R1A FP artifact: FP signal interference without PKA proteins, confirmation, artefact control for PKA-R1A activator project, biochemical, fluorescence polarization, triplicate. shares compounds with PKA-R1A activ. Cy5-IP20 peptide alone, fluorescence polarization artifact counterscreen. activation, % at 11.4 µM. hit rate 7% among 280;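 active = mean activation over triplicate runs exceeds the adjusted cutoff derived for the parent primary screen, cut at about 19% in these data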;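 also: no PKA protein present so any polarization rise reflects compound interference; 0% = tracer peptide mix alone and 100% = mix with added PKA catalytic subunit; higher means stronger polarization artifact and likely false positive in parent screen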
PKA-R1A confirm: activators of PKA-R1A holoenzyme, confirmation, biochemical, fluorescence polarization, Cy5-IP20, triplicate; shares compounds with PKA-R1A activ; PKA-R1A holoenzyme dissociation; activation, % at 11.4 µM; hit rate 9% among 280;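 active = mean activation over replicate wells exceeds the adjusted hit threshold taken from the earlier primary screen, cut at about 20% in these data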;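 also: 0% = holoenzyme mix with DMSO only and 100% = cGMP-activated control wells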
* hit, by the source's call; i = inactive; / = no result shown.

SMILES	Rpn11 block	PKA-R2B act	Neddylation inh	PKA-R1A activ	R1A FP artifact	PKA-R1A confirm
O=C(NCC1CCCO1)c1ccc(N2CCCCC2)c([N+](=O)[O-])c1 (stereo not drawn)	i	7	-26	4	/	/
Nc1ncnc(Oc2ccccc2F)c1[N+](=O)[O-]	i	-12	-21	4	/	/
O=S(=O)(c1cccc(Cn2nnc(-c3ccccc3)n2)c1)N1CCOCC1	i	3	-9	-5	/	/
COc1cc(C)c(C(=O)Oc2cc(C)c(C(=O)O)c(O)c2C)c(O)c1C	i	6	7	-4	/	/
COc1ccc(-c2cc(C(=O)Nc3cc(OC)c(OC)c(OC)c3)no2)cc1OC	i	1	24	-8	/	/
Fc1ccc(-c2cc3nc4c(c(N5CCOCC5)n3n2)CCCC4)cc1	i	-11	/	-8	/	/
Cn1c(SCc2c(Cl)cccc2Cl)nnc1-c1ccc2nonc2c1	i	-4	-20	-6	/	/
O=C(O)C1CCC(N2C(=O)c3cccc([N+](=O)[O-])c3C2=O)CC1 (stereo not drawn)	i	8	-31	19*	0	-1
Cc1c(-c2ccccc2)[n+](=O)c(-c2ccc(Cl)cc2)c(C)n1[O-]	i	-3	-9	19*	5	3
Nc1cc(N)nc(SCc2cc(=O)oc3cc4c(cc23)CCC4)n1	i	1	-2	20*	-3	-1
COc1cc(NC(=O)c2cc(-c3ccco3)on2)cc(OC)c1OC	i	-3	-10	19*	3	0
COc1ccc(COC(=O)c2ccc(Br)c(S(=O)(=O)N3CCOCC3)c2)cc1F	i	-14	-11	-13	/	/
Cc1cc(=O)n2c(n1)SCOC2	i	-1	2	-18	/	/
O=[N+]([O-])c1ccc(N/N=C/c2sc(N3CCOCC3)nc2-c2ccccc2)c(S(=O)(=O)Nc2ccc(Cl)cc2)c1	i	-10	-26	-2	/	/
CC(=O)Nc1nc(C2CC2)cc(-c2ccccc2)c1C#N	i	-2	11	0	/	/
O=C(COC(=O)C1COc2ccccc2O1)NC(=O)NC1CCCC1 (stereo not drawn)	i	-2	2	20*	-2	0
COc1ccc(NC(=O)Cn2c3ccc(OC)cc3c3nc4n(c(=O)c32)CCS4)cc1	i	-9	-129	-10	/	/
CCN(CC)C(=O)c1sc2nc(-c3ccccn3)[nH]c(=O)c2c1C	i	0	15	-4	/	/
Cc1ccc(C)c(S(=O)(=O)N2CCN(C(=O)c3ccc(OCc4c(C)noc4C)cc3)CC2)c1	i	-2	8	-3	/	/
Cc1nc(CCNS(=O)(=O)c2cccs2)cs1	i	-5	3	20*	6	0
CCCn1c(SCC(=O)N2CCCC2)nc2c1c(=O)n(C)c(=O)n2C	i	-4	5	21*	-2	-2
COCCn1c(N)c(N(Cc2ccccc2)C(=O)COc2ccc(F)cc2Cl)c(=O)[nH]c1=O	i	0	6	20*	4	5
N#C/C(=C(/O)c1ccc2c(c1)OCO2)c1nc2cc(C(F)(F)F)ccc2s1	i	1	/	-8	/	/
CCN(C(=O)CCc1nnc2ccc(NCc3ccco3)nn12)c1ccccc1	i	7	1	12	/	/
CN(C)CCCCOc1cccc(Br)c1	i	-3	15	23*	6	4
COc1ccc(CNC(=O)CNC(=O)c2c(C)nn(C)c2Cl)cc1	i	0	11	19*	5	3
O=C(NCc1ccco1)c1cccc2c1C(=O)c1ccc(N3CCC(N4CCCCC4)CC3)cc1S2(=O)=O	/	6	-70	20*	4	1
COc1ccc2[nH]c(=O)c(CN(C(=O)c3ccccn3)c3ccccc3)cc2c1	i	-2	20	20*	1	-1

Compound activity deposited in PubChem BioAssay by several laboratories.
